Measurements published in publication PMC7862700, “An all-to-all approach to the identification of sequence-specific readers for epigenetic DNA modifications on cytosine”.

Experiments:
Experiment in all cases: DAPPL (digital affinity profiling via proximity ligation, sequencing); 10 mM Tris-HCl pH 7.5, 50 mM NaCl, 1 mM DTT, 4% glycerol, room temperature, 30 min; GST-TFs on glutathione beads, 16-mer random dsDNA library, 0.1% formaldehyde crosslink after washing; high values mean tight binding
Details in all cases: protein: recombinant; tags: N-terminal GST; dsDNA, one strand shown
ELK1 = target: T1, ELK1 (Homo sapiens, UniProt P19419 1-428)
T1 sequence: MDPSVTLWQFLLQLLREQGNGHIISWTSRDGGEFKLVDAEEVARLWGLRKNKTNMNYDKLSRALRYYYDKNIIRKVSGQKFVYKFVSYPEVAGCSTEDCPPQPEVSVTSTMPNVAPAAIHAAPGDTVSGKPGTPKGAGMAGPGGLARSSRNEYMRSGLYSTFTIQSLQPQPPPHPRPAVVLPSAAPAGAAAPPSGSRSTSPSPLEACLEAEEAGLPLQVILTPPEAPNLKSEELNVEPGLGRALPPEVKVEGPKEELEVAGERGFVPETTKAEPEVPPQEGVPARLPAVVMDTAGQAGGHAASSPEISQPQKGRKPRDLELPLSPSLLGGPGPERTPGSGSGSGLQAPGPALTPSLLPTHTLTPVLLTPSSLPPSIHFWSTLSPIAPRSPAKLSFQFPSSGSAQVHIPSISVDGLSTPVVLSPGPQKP
How it was run: (§1)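 The binding signal reported is, for every hexamer, its read frequency for a factor over its read frequency for the tag-only sample. Reads came from pools of yeast-expressed, GST-fused human transcription factors on glutathione beads, barcoded with DNA and mixed with that sample, which were incubated with 200 nmole of a random double-stranded 16-mer DNA library in Tris/NaCl/DTT/glycerol buffer at room temperature for 30 min. After washing, the pools were crosslinked with 0.1% formaldehyde, proximity-ligated with BsaI/T4 ligase for 1 h at 37 °C, PCR-amplified and sequenced on an Illumina NextSeq500.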

GABPA = target: T2, GABPA (Homo sapiens, UniProt Q06546 1-454)
T2 sequence: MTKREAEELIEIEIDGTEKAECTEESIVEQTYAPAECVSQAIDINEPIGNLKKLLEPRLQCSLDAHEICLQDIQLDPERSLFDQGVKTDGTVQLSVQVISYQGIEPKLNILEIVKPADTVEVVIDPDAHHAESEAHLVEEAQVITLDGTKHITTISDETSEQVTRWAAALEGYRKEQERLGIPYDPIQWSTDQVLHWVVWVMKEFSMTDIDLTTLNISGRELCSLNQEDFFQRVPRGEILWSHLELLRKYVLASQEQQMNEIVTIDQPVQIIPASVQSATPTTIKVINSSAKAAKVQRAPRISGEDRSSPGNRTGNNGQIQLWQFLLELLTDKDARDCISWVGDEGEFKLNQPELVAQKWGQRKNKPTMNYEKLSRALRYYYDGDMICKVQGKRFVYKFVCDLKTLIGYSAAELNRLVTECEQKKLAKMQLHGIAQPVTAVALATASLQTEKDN
How it was run: as §1

ERG = target: T3, ERG (Homo sapiens, UniProt P11308 1-479)
T3 sequence: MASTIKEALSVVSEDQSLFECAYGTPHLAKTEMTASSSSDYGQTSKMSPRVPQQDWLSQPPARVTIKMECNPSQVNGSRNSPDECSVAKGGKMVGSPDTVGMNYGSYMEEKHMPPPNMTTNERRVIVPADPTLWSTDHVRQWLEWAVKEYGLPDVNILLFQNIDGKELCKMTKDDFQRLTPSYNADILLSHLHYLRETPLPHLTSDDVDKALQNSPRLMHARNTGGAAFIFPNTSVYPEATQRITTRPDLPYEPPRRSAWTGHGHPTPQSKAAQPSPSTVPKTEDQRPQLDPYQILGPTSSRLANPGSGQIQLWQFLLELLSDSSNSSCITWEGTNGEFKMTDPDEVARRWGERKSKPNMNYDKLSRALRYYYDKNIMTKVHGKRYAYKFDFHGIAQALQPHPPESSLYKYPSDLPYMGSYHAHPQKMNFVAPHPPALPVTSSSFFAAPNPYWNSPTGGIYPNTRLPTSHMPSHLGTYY
How it was run: as §1

ELF1 = ELF1 (Homo sapiens, UniProt P32519 1-619)
How it was run: as §1

SPIB = SPIB (Homo sapiens, UniProt Q01892 1-262)
How it was run: as §1

ETV5 = ETV5 (Homo sapiens, UniProt P41161 1-510)
How it was run: as §1

ELF4 = ELF4 (Homo sapiens, UniProt Q99607 1-663)
How it was run: as §1

ELK4 = target: T4, ELK4 (Homo sapiens, UniProt P28324-2 1-405)
T4 sequence: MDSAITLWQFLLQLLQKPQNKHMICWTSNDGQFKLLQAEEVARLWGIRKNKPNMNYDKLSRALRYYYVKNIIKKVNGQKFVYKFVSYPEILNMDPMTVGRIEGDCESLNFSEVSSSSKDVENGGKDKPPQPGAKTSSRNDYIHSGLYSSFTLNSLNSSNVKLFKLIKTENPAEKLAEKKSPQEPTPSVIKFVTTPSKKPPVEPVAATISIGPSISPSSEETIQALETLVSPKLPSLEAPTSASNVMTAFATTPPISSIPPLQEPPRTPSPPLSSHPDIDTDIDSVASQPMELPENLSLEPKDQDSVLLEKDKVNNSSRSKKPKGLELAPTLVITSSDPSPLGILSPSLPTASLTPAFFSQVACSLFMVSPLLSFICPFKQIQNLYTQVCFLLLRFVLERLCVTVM
How it was run: as §1

ELF3 = target: T5, ELF3 (Homo sapiens, UniProt P78545 1-371)
T5 sequence: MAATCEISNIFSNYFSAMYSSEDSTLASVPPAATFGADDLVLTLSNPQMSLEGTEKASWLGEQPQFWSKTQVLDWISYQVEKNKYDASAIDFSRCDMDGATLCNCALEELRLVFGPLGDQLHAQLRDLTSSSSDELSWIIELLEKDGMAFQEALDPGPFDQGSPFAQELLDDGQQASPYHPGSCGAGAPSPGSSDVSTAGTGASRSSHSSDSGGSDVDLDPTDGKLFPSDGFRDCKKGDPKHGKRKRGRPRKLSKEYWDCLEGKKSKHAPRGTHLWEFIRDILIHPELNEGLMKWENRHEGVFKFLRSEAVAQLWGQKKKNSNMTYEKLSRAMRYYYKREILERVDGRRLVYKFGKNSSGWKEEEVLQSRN
How it was run: as §1

ETV1 = ETV1 (Homo sapiens, UniProt P50549 1-477)
How it was run: as §1

ERF = target: T6, ERF (Homo sapiens, UniProt P50548 1-548)
T6 sequence: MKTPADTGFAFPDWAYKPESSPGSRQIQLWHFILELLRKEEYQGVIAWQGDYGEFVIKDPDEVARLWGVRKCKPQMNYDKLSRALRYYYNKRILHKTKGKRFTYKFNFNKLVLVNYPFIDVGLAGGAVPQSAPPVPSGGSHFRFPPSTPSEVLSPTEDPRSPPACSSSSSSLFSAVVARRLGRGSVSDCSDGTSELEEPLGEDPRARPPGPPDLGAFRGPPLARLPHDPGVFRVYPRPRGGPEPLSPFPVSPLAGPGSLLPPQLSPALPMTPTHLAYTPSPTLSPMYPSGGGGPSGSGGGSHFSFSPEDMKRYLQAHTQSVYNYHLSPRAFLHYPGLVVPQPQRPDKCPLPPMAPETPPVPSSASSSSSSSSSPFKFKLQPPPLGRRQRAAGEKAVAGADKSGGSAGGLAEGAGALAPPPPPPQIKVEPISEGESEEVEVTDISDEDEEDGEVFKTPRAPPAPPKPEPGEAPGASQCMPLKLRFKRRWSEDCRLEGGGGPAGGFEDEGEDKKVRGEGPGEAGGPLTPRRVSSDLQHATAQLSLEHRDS
How it was run: as §1

ETV3L = target: T7, ETV3L (Homo sapiens, UniProt Q6ZN32 1-361)
T7 sequence: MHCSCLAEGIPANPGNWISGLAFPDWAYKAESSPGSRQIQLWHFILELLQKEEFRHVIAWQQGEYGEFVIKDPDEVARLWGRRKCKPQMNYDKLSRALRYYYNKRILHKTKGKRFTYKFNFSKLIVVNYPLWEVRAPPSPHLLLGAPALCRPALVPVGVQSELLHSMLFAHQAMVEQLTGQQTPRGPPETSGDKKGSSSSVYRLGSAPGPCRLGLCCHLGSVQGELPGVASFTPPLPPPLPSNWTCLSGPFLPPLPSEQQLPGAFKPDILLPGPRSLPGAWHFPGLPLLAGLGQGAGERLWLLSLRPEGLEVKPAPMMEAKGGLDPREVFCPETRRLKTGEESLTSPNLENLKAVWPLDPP
How it was run: as §1

ETV7 = target: T8, ETV7 (Homo sapiens, UniProt Q9Y603 1-341)
T8 sequence: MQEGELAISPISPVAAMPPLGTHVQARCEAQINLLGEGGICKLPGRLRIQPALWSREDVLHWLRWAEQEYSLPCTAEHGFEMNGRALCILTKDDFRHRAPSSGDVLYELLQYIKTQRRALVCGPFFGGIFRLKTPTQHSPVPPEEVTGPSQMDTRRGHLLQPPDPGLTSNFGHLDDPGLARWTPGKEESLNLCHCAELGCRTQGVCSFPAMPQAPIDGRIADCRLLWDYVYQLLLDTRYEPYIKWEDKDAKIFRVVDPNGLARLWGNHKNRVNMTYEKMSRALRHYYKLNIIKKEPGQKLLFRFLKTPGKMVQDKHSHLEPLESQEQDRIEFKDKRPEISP
How it was run: as §1

ETV6 = ETV6 (Homo sapiens, UniProt P41212 1-452)
How it was run: as §1

EHF = target: T9, EHF (Homo sapiens, UniProt Q9NZC4 1-300)
T9 sequence: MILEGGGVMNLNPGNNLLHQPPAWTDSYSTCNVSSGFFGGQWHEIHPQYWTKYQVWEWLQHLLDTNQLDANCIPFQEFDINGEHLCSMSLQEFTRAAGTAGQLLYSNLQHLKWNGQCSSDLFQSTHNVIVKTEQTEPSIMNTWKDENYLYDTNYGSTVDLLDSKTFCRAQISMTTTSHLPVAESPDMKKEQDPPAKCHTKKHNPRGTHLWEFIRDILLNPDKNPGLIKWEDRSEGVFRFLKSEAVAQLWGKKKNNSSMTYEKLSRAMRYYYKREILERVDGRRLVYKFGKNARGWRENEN
How it was run: as §1

ETV2 = target: T10, ETV2 (Homo sapiens, UniProt O00321 1-342)
T10 sequence: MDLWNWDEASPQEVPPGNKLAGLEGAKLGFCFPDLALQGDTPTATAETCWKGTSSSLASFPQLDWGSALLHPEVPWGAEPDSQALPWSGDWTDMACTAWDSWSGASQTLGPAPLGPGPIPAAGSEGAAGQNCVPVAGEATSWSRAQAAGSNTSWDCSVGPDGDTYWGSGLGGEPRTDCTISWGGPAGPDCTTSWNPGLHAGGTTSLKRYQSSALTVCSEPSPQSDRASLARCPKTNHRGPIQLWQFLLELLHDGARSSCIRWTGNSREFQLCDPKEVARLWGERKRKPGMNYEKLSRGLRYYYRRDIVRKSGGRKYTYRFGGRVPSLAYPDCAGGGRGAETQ
How it was run: as §1

ETS2 = target: T11, ETS2 (Homo sapiens, UniProt P15036 1-469)
T11 sequence: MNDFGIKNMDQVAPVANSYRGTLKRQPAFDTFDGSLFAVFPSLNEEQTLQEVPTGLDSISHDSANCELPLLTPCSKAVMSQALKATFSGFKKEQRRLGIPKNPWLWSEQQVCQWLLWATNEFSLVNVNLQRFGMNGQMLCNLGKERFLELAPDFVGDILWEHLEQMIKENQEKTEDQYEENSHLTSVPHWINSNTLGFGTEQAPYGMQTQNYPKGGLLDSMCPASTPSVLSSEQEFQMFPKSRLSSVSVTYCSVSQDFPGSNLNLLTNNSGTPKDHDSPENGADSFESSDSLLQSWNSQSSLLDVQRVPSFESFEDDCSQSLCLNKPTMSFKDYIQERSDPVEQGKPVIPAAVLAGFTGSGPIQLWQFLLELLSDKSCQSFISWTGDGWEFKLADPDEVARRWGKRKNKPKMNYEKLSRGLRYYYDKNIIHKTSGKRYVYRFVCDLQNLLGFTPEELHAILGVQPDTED
How it was run: as §1

ETV5, sequence (P41161 whole entry): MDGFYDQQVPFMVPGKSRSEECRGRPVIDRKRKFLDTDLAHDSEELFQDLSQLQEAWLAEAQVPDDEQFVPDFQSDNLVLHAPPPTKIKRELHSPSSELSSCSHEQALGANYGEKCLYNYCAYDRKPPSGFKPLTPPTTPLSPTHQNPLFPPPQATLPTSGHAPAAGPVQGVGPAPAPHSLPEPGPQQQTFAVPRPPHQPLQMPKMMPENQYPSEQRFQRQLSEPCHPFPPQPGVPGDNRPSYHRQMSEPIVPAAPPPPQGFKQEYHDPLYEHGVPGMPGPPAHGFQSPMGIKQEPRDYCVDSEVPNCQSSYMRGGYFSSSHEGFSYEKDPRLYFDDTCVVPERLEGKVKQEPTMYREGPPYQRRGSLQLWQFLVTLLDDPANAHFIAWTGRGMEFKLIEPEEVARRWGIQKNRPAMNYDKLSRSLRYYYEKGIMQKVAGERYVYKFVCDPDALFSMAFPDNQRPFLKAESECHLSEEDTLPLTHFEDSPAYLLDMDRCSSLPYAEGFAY
ETV6, sequence (P41212 whole entry): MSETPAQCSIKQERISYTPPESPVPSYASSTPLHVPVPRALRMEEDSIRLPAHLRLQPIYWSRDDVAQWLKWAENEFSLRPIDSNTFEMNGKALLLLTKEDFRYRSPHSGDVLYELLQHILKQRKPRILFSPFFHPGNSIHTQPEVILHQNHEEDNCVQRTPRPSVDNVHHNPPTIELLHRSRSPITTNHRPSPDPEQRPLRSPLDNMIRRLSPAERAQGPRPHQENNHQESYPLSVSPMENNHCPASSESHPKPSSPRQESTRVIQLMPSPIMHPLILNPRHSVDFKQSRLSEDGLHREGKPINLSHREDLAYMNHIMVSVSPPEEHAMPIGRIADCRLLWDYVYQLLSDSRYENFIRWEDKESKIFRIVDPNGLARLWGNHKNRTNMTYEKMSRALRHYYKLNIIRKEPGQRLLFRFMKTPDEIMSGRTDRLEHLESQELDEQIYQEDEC
ELF4, sequence (Q99607 whole entry): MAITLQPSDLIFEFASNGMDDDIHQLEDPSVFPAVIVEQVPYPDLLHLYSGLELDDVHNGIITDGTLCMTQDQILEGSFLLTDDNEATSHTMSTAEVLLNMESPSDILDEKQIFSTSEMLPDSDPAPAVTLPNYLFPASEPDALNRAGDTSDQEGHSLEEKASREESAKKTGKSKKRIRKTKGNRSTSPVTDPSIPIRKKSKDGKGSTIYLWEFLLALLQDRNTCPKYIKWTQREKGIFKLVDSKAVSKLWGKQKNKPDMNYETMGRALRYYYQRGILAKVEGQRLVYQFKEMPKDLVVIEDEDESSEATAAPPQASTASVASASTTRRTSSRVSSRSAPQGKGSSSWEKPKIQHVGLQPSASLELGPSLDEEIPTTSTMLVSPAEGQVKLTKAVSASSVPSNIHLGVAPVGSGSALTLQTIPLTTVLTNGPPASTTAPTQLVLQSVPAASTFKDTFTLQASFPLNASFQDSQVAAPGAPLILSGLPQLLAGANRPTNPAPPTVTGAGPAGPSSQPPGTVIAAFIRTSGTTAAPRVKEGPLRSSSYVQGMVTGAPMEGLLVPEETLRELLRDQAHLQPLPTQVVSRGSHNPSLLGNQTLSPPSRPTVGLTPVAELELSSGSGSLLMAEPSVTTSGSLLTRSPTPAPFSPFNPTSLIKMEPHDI
SPIB, sequence (Q01892 whole entry): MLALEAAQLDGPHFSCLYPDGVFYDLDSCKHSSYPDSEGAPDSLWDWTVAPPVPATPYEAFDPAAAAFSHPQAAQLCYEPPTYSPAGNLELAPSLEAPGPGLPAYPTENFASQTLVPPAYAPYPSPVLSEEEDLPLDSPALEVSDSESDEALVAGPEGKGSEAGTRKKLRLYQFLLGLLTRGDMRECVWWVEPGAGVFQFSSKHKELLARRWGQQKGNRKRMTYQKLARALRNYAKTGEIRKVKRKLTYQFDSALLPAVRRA
ELF1, sequence (P32519 whole entry): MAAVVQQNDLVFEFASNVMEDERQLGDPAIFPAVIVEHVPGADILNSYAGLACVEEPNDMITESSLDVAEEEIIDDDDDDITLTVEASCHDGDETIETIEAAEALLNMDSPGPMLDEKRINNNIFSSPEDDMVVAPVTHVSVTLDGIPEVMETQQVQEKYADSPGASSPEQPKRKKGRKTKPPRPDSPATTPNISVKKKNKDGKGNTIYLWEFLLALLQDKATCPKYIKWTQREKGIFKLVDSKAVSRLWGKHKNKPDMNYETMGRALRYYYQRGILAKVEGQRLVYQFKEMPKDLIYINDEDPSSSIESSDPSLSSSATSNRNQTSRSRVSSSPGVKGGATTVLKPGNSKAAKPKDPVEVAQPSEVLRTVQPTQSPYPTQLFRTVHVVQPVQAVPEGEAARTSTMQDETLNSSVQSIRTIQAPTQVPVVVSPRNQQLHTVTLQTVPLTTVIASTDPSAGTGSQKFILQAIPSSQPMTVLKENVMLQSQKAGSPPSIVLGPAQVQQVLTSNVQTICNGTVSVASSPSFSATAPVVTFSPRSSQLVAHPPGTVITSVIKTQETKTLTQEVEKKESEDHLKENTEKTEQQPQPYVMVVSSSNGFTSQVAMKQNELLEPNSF
ETV1, sequence (P50549 whole entry): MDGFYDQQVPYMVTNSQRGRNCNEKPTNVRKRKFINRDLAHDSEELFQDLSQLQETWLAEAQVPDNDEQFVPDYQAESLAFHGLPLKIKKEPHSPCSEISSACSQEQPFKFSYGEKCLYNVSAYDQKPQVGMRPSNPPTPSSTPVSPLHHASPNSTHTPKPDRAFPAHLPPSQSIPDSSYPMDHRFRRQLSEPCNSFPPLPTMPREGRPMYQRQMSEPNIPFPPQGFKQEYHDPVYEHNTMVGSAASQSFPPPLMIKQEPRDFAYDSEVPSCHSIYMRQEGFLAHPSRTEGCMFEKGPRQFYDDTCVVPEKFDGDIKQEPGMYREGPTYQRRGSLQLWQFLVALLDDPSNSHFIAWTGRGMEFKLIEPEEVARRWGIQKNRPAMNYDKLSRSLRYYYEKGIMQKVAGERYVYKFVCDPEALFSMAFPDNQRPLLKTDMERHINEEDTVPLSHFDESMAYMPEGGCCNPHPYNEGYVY

GGGGCT
binding signal (ELK1): 1.09 fold enrichment (6-mer frequency, TF over GST control)
binding signal (GABPA): 1.11 fold enrichment (6-mer frequency, TF over GST control)
binding signal (ERG): 1.01 fold enrichment (6-mer frequency, TF over GST control)
binding signal (ELF1): 1.04 fold enrichment (6-mer frequency, TF over GST control)
binding signal (SPIB): 1.03 fold enrichment (6-mer frequency, TF over GST control)
binding signal (ETV5): 1.04 fold enrichment (6-mer frequency, TF over GST control)
binding signal (ELF4): 1.1 fold enrichment (6-mer frequency, TF over GST control)
binding signal (ELK4): 1.14 fold enrichment (6-mer frequency, TF over GST control)
binding signal (ELF3): 1.01 fold enrichment (6-mer frequency, TF over GST control)
binding signal (ETV1): 1.11 fold enrichment (6-mer frequency, TF over GST control)
binding signal (ERF): 1.06 fold enrichment (6-mer frequency, TF over GST control)
binding signal (ETV3L): 1.22 fold enrichment (6-mer frequency, TF over GST control)
binding signal (ETV7): 1.06 fold enrichment (6-mer frequency, TF over GST control)
binding signal (ETV6): 1.04 fold enrichment (6-mer frequency, TF over GST control)

TCGAAC
binding signal (ELK1): 1.01 fold enrichment (6-mer frequency, TF over GST control)
binding signal (GABPA): 1.02 fold enrichment (6-mer frequency, TF over GST control)
binding signal (ELF1): 1.09 fold enrichment (6-mer frequency, TF over GST control)
binding signal (EHF): 1.07 fold enrichment (6-mer frequency, TF over GST control)
binding signal (SPIB): 1.03 fold enrichment (6-mer frequency, TF over GST control)
binding signal (ETV5): 1.01 fold enrichment (6-mer frequency, TF over GST control)
binding signal (ELF4): 1.01 fold enrichment (6-mer frequency, TF over GST control)
binding signal (ELK4): 1.05 fold enrichment (6-mer frequency, TF over GST control)
binding signal (ETV2): 1.03 fold enrichment (6-mer frequency, TF over GST control)
binding signal (ELF3): 1.05 fold enrichment (6-mer frequency, TF over GST control)
binding signal (ERF): 1.07 fold enrichment (6-mer frequency, TF over GST control)
binding signal (ETV3L): 1.07 fold enrichment (6-mer frequency, TF over GST control)
binding signal (ETS2): 1.03 fold enrichment (6-mer frequency, TF over GST control)
binding signal (ETV7): 1.04 fold enrichment (6-mer frequency, TF over GST control)
binding signal (ETV6): 1 fold enrichment (6-mer frequency, TF over GST control)

GCGAAA
binding signal (ETV5): 1.01 fold enrichment (6-mer frequency, TF over GST control)
binding signal (ETV7): 1.04 fold enrichment (6-mer frequency, TF over GST control)
